Hits are enriched below; roughly 1.7% of the tested compounds scored in any of these assays.
Rin1 Abl inh = inhibitors of Rin1-Abl protein binding, primary screen, biochemical, TR-FRET. Tyrosine-protein kinase ABL1 (Homo sapiens) + Ras and Rab interactor 1 (Homo sapiens), …. hit rate 0.4% among 360,000. inhibition, % at 7.35 µM; in the data active = inhibition above about 5%, passing the limit was not always enough
ATG4B inh = ATG4B protease inhibitors, primary screen, biochemical, fluorescence, uHTS; ATG4B cleavage of LC3-PLA2, NBD-HPC fluorescence, 1 h; inhibition, % at 8.33 µM; hit rate 0.51% among 340,000; AID 504462, 2011; in the data active = inhibition above about 40%
Neddylation inh = inhibitors of cullin neddylation, primary screen, biochemical, TR-FRET, uHTS, NAE and Ubc12. NEDD8-conjugating enzyme Ubc12 (Homo sapiens) + NEDD8-activating enzyme E1 regulatory …. hit rate 0.58% among 360,000. inhibition, % at 25 µM; in the data active = inhibition above about 36%
SUMO1 PPI mod = modulators of SUMO1 protein-protein interactions, primary screen, biochemical, uHTS; Small ubiquitin-related modifier 1 (Homo sapiens), P63165; SUMO1 binding to a labelled peptide, TR-FRET, 1 h; inhibition, % at 20 µM; hit rate 0.33% among 360,000; AID 602429, 2012; in the data active = inhibition above about 37%
ATG4B confirm = ATG4B protease inhibitors, retest, confirmation, biochemical, fluorescence, single concentration; shares compounds with ATG4B inh; ATG4B protease fluorescent substrate cleavage assay; inhibition, % at 8.33 µM; hit rate 92% among 320; AID 504757, 2011; in the data active = inhibition above about 39%
PLA2 counter = PLA2 enzyme inhibition, counter-screen for ATG4B inhibitor project, biochemical, single concentration, uHTS hits | shares compounds with ATG4B inh | purified PLA2, NBD-C6-HPC fluorescence, 45 min | inhibition, % at 8.33 µM | hit rate 66% among 1,600 | AID 588402, 2011; in the data active = inhibition above about 50%
The depositor's hits bear a star; · = no result given.

SMILES | Rin1 Abl inh | ATG4B inh | Neddylation inh | SUMO1 PPI mod | PLA2 counter | others
O=[N+]([O-])c1ccc(Nc2c3ccccc3nc3ccccc23)cc1 | -5 | 58* | -18 | -29 | 60*
Cc1cccc(Cc2cnc(N3C(=N)SC(c4ccccc4)C3=O)s2)c1 (centres undefined) | -4 | 50* | 7 | 3 | 43
Cn1cc(CCC(=O)N2CCCC(CCC(=O)NCc3ccc(F)c(F)c3)C2)cn1 (centres undefined) | 1 | 42* | 0 | -4 | 47
CC(C)(O)[C@H]1Cc2cc3ccc(=O)oc3cc2O1 | 0 | -5 | · | -6 | ·
O=C(O)CC/C(=C\c1ccc(N2CCOCC2)c([N+](=O)[O-])c1)c1nc2ccccc2s1 | -3 | -1 | -37 | -16 | ·
CCOC(=O)Cc1c(-c2cccc(Cl)c2)nc2c3ccccc3ccn12 | · | · | 27 | 2 | ·
O=C(O)CC/C(=C\c1ccc(Cl)c([N+](=O)[O-])c1)c1nc2ccccc2s1 | -2 | 49* | -30 | 4 | 37 | ATG4B confirm=64*
O=Cc1cc(N=Nc2cccc(C(=O)O)c2)ccc1O | 1 | 7 | -33 | -14 | ·
Brc1ccc2[nH]c3c(N4CCc5ccccc5C4)ncnc3c2c1 | · | 48* | · | · | 63*
O=C(O)c1cccc2c(-c3ccccc3)c(-c3ccccc3)[nH]c12 | -4 | 69* | 10 | 11 | 75*
COc1cc(NS(=O)(=O)c2ccc(Nc3nc(-c4cccc([N+](=O)[O-])c4)cs3)cc2)nc(OC)n1 | -1 | 45* | -24 | 14 | 43 | ATG4B confirm=78*
O=C(COC(=O)c1cc(Cl)ccc1[N+](=O)[O-])NCc1ccc(Cl)cc1Cl | -1 | 52* | -22 | -19 | 46 | ATG4B confirm=65*
FC(F)(F)Sc1ccc(NC(=S)NCc2ccccc2)cc1 | -2 | 73* | 13 | -10 | 82*
Nc1c(C(=O)Nc2ccc3c(c2)OCCO3)nnn1Cc1ccc(Cl)cc1 | -1 | 1 | 38 | -1 | ·
CCn1c(SCC(=O)Nc2oc(-c3ccccc3)c(-c3ccccc3)c2C#N)nnc1-c1ccco1 | -3 | 61* | 7 | 6 | 68*
Cc1ccccc1CC(=O)N1CCC(CCC(=O)NC2CC2)CC1 | 0 | · | 0 | 6 | ·
CCN(C)C1CN(Cc2cn(Cc3ccc(C(F)(F)F)cc3)nn2)S(=O)(=O)C1 (centres undefined) | · | · | 1 | 1 | ·
CCOC(=O)C1=CCN(S(=O)(=O)c2ccc(C)cc2)C1c1ccc(CC)cc1 (centres undefined) | 8 | · | 8 | 1 | ·
CC(=O)Nc1ccc(S(=O)(=O)Nc2nc3ccccc3nc2Nc2ccc(N)cc2)cc1 | -4 | 5 | -7 | 5 | ·
COc1cccc2[nH]c3c(=O)[nH]cnc3c12 | -3 | -5 | · | 4 | ·
CCOc1ccc(C(=O)Nc2ccccc2-c2ccccc2)cc1Cl | -2 | 45* | -249 | 7 | 48
COc1cc(N)c(C(=O)c2nccc3cc(OC)c(OC)cc23)cc1OC | -4 | -3 | -6 | -8 | ·
OC(c1ccc(F)cc1)c1nc(-c2cncnc2)cs1 (centres undefined) | -2 | · | -11 | -2 | ·
O=[N+]([O-])c1ccc2nc(-c3ccc(Cl)cc3)[nH]c2c1 | 1 | 2 | 25 | 0 | ·
Cc1cccc(CN2CCN(C3CN(C4CCCCC4)S(=O)(=O)C3)CC2)c1 (centres undefined) | 4 | · | -4 | -4 | ·
CC(C)Nc1nc(Nc2ccc(F)cc2)c2sccc2n1 | -1 | · | 9 | -4 | ·
COc1ccc(N2C(=O)c3ccccc3NC23CCC(C)CC3)cc1 (centres undefined) | 4 | 45* | 45* | -3 | 40 | ATG4B confirm=61*
Cc1cc(C(=O)N/N=C\c2cc(C(C)(C)C)ccc2O)n[nH]1 | 0 | 47* | 24 | -6 | 55*

Compound activity: PubChem BioAssay, several laboratories
